beta cell repl: MIN6 beta-cell proliferation induction | 330,000 compounds, 0.29% hits | proliferation, % at 10 µM | MIN6 cells proliferation, ATPlite luminescence, 48 h; cells starved in 0.2% serum; 100% = growth in 10% serum;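 active means compounds whose signal lies at least 3.5 SD above the mean of all wells on their plate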;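 further: 0% = DMSO-treated cells in low-serum medium and 100% = 10% serum control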
NTR1 agonist: NTR1 (human) agonism | NTR1-U2OS beta-arrestin-GFP spot imaging, agonist mode | activation, % at 20 µM | 330,000 compounds, 0.17% hits;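 active means activation at or above 40% of the spot to cytoplasm intensity ratio, with at least 20 cells analyzed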;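 further: 0% = DMSO without peptide and 100% = 100 nM NTR1 peptide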
GRK2 aptamer HTS: human GRK2 inhibition via aptamer displacement. bead flow cytometry, FAM-aptamer displacement from GRK2. inhibition of aptamer binding, % at 10 µM. 330,000 compounds, 0.59% hits. AID 488847;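 active means inhibition of aptamer binding above 40%, roughly 3 SD of noise, on plates passing a quality check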;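 further: median bead fluorescence of bound FAM aptamer so fluorescent compounds give negative values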
Target sequence (P25098 whole entry, looked up): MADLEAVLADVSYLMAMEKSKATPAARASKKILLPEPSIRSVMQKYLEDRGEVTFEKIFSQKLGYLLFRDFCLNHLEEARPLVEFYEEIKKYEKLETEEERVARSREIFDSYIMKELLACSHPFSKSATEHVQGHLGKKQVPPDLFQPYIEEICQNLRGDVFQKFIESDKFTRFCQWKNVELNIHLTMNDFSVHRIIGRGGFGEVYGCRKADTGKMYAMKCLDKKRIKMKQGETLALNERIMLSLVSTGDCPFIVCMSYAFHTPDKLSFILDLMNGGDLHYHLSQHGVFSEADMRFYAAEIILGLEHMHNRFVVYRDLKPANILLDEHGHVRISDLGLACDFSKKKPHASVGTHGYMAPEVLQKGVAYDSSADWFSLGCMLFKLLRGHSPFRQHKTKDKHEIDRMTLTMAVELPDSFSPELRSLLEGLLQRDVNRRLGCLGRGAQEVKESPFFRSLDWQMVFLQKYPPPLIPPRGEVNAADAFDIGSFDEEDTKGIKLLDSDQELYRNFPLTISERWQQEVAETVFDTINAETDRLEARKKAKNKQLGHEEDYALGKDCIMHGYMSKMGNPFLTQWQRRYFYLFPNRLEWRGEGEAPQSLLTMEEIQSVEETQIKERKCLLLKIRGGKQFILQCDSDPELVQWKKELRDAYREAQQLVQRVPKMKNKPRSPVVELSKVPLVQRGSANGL
Platelet DG rel: platelet dense granule release activity; inhibition, %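 (compounds screened at 7.5 µM in platelet-rich plasma)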; 300,000 compounds, 0.22% hits; AID 1663; human platelet-rich plasma, SFLLRN dense granule ATP release, luminescence;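 active means mean replicate score, as percent of positive control, at or above 50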
GRK2 inh confirm: human GRK2 inhibition confirmation, cherry pick 1. bead-bound GRK2, FAM-aptamer displacement, flow cytometry. aptamer displacement, % at 10 µM. 2,000 compounds, 4% hits. shares compounds with GRK2 aptamer HTS;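 active means aptamer displacement above 40%, near three times the noise of non-fluorescent compounds, on plates passing quality checks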;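 further: negative values mostly reflect intrinsic compound fluorescence rather than true enhancement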
Aptamer quench SP: quenches fluorescent RNA aptamer, GRK2 hit artifact; shares compounds with GRK2 aptamer HTS; Carboxyfluorescein RNA aptamer on beads, flow cytometry quenching; stronger effect = lower value; fluorescence response (% of DMSO), % at 10 µM; 2,000 tested, under 10 active; AID 504580;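 active means compounds that quench the bead-bound fluorescent RNA probe, cutting fluorescence to under half of the solvent control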;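 further: counterscreen run without GRK2 so only probe quenching by compound is measured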
GRK2 CP2: confirmation of human GRK2 inhibitors binding RNA aptamer site; shares compounds with GRK2 aptamer HTS; bead-bound GRK2, FAM-aptamer displacement, flow cytometry; inhibition of aptamer binding, % at 10 µM; 360 tested, under 10 active;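 active means inhibition of aptamer binding above 40%, about triple the noise seen with nonglowing compounds, on plates passing quality control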;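 further: negative values mostly come from compounds that fluoresce themselves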
FAM quench SP: aptamer fluorescence quenching in GRK2 counter-screen | shares compounds with GRK2 aptamer HTS | carboxyfluorescein RNA aptamer beads, flow cytometry quenching; stronger effect = lower value | fluorescence response vs DMSO, % at 10 µM | 360 tested, under 10 active | AID 588494;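 active means response vs DMSO under 50%, meaning signal dropped by over half, treated as fluorescence quencher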;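 further: labelled aptamer on streptavidin beads without GRK2 as a quench counter-screen; 100% = bead fluorescence of DMSO wells and lower means quenching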
Starred values were filed as active, the others as inactive; . = no result given. Sampled rows, rich in hits. Any-hit rate of the full collection: about 1.2%.

SMILES | beta cell repl | NTR1 agonist | GRK2 aptamer HTS | Platelet DG rel | GRK2 inh confirm | Aptamer quench SP | others
CCOc1ccc(C(C)=O)cc1CN1C(=O)NC2(CCCCCC2)C1=O | -0.4 | -1.3 | 83.0* | -9.7 | -34.0 | 101.8
NC(=O)Cc1ccc(C(=O)c2ccc(F)cc2)s1 | -0.7 | 2.1 | 15.0 | -2.4 | . | .
CCOc1ccc(C(=O)CC(C(=O)O)N2CCN(Cc3ccccc3)CC2)cc1 (configuration not stated) | -0.5 | -1.1 | 3.0 | . | . | .
CCN(CC)CCCNC(=S)N(Cc1cccnc1)Cc1cc2cc(C)cc(C)c2[nH]c1=O | -3.5 | -0.5 | 24.0 | -2.4 | -5.8 | 97.3
Cc1cc(C)n2nc(C(=O)OCC(=O)c3cc(C)n(C)c3C)nc2n1 | 2.2 | 0.4 | 41.0* | -2.5 | 26.1 | 99.7
O=C(O)CC(NC(=O)C12CC3CC(CC(C3)C1)C2)c1ccc2c(c1)OCO2 (configuration not stated) | -0.4 | -0.9 | 1.0 | 11.4 | . | .
COC(=O)/C=C1\N/C(=N/c2nc(C)c3cc(OC)ccc3n2)NC1=O | -4.8 | -0.7 | 55.0* | -2.6 | 12.2 | 97.0
Cc1ccc2nc(-c3ccccn3)c(Nc3ccccc3C)n2c1 | -7.4 | 5.7 | 84.0* | 29.2 | 0.3 | 99.1
O=C1NCCN(Cc2ccc(-c3ccccc3)cc2)C1CC(=O)N1CCN(CCO)CC1 (configuration not stated) | 3.2 | 0.2 | 100.0* | 2.7 | 0.1 | 81.5
COc1ccc(CCNS(=O)(=O)c2ccc3c(c2)CCCC3)cc1OC | -1.8 | -1.1 | 42.0* | . | . | . | GRK2 CP2=18.2;FAM quench SP=101.0
O=C(NCCN1CCOCC1)c1cccc(S(=O)(=O)NCc2ccccc2)c1 | 0.9 | -1.1 | 0.0 | -15.4 | . | .
Cc1ccc2oc(=O)n(Cc3ccc(OC(C)C)cc3)c2c1 | -3.1 | 3.5 | 2.0 | 5.7 | . | .
COc1ccccc1N=c1oc2cc(O)ccc2cc1C(=O)NCC1CCCO1 (configuration not stated) | 1.5 | 7.0 | 0.0 | 1.9 | . | .
CCN(CC)CC(C)CNC(=O)C1(O)c2ccccc2NC(=O)N1c1ccc(Cl)c(Cl)c1 (configuration not stated) | -3.0 | -2.7 | 0.0 | 4.6 | . | .
CCC1CCCCN1Cc1nc2c(c(=O)n(C)c(=O)n2C)n1CCCc1ccccc1 (configuration not stated) | 0.7 | 3.2 | 2.0 | 0.6 | -1.5 | 103.7
Cc1ccc(S(=O)(=O)NCCC(=O)Nc2nnc(C)s2)cc1 | -1.9 | -1.2 | 100.0* | 17.0 | 3.0 | 102.2
COCCCNC(=O)NC(=O)c1ccccc1 | -1.7 | 0.9 | 76.0* | 9.9 | . | . | GRK2 CP2=19.1;FAM quench SP=101.0
Cc1cc(C)n(-c2nc(Nc3ccccc3)nc(-n3nc(C)cc3C)n2)n1 | -0.7 | 0.3 | 2.0 | 10.7 | . | .
CCCn1c(CN2CCCCC2CC)nc2c1c(=O)n(C)c(=O)n2C (configuration not stated) | 1.2 | -1.1 | 47.0* | 0.4 | 0.9 | 99.6
Cc1nc2c(ccc3c2ccc2nc(C)sc23)s1 | -0.6 | 0.1 | 2.0 | 20.1 | . | . | GRK2 CP2=14.9;FAM quench SP=100.0
CCOC(=O)N1CCN(Cc2cc(=O)oc3ccc(Cl)cc23)CC1 | -1.0 | -0.4 | 1.0 | -9.0 | . | .
Cc1ccc([C@H]2C(C(=O)O)=CC[C@@H](c3ccc(Cl)cc3)N2S(=O)(=O)c2ccc(C)cc2)cc1 | -4.6 | 10.3 | 6.0 | . | . | .
COc1cccc(-c2nc(NCc3ccccc3)c3ccccc3n2)c1O | -3.6 | 17.1 | 0.0 | -1.4 | . | .
CCOC(=O)c1ccc(NC(=O)c2ccc3c(c2)C(=O)N(Cc2cccnc2)C3=O)cc1 | 2.5 | 2.6 | 0.0 | -5.2 | . | .
COc1ccccc1C(=O)Nc1nc2ccc(S(C)(=O)=O)cc2s1 | 0.3 | 1.0 | 0.0 | -4.8 | . | .
SMILES | beta cell repl | NTR1 agonist | GRK2 aptamer HTS | Platelet DG rel | GRK2 inh confirm | Aptamer quench SP | others
C=CCn1c(C)nnc1SCC(=O)Nc1ccccc1C(=O)NC1CC1 | -0.5 | -0.4 | . | . | . | .
Cc1ccc(C(=O)Nc2cccc(C(F)(F)F)c2)cc1NC(=O)c1csc(-c2ccncc2)n1 | -3.5 | 0.2 | 0.0 | 0.7 | 2.5 | 95.9
O=C(COc1coc(CN2CCc3ccccc3C2)cc1=O)Nc1cccc([N+](=O)[O-])c1 | 4.8 | 17.6 | 0.0 | 10.9 | . | .
Clc1nccnc1N/N=C/c1ccc(Br)cc1 | -1.3 | 0.9 | 3.0 | 40.1 | . | .
O=C(CCS(=O)(=O)c1ccc2c(c1)NC(=O)CS2)NCCc1ccccc1 | -0.2 | -0.4 | 0.0 | 6.2 | . | . | GRK2 CP2=6.9;FAM quench SP=99.0
CSc1ncccc1C(=O)Nc1ncc(C)s1 | -3.7 | -0.7 | 0.0 | -0.8 | . | .
O=c1cc(-c2ccccc2)oc2cc(O)c(O)c(O)c12 | -6.2 | 17.5 | 1.0 | . | . | .
CCCNc1nc2c(c(=O)n(C)c(=O)n2C)n1CCCc1ccccc1 | -2.4 | 1.6 | 0.0 | -5.2 | . | .
COc1ccc(NC(=O)CCCCCN2C(=O)[C@@H]3Cc4ccccc4CN3C2=O)cc1Cl | -1.4 | 0.9 | 0.0 | 2.9 | -0.2 | 99.0
Cc1cccc(N2C(=S)NC3c4cc(Cl)ccc4OC2(C)C3C(=O)N(C)C)c1 (configuration not stated) | 6.7 | 0.7 | 0.0 | -1.1 | . | .
COc1ccccc1NC(=O)CCS(=O)(=O)c1ccc2c(c1)NC(=O)C(C)S2 (configuration not stated) | -1.4 | -0.1 | 22.0 | 5.4 | . | . | GRK2 CP2=10.1;FAM quench SP=97.0
CN(CC(=O)Nc1c(Cl)cccc1Cl)C(=O)CCc1nc2sc3c(c2c(=O)[nH]1)CCCC3 | 0.1 | -0.3 | 0.0 | 16.3 | -1.3 | 94.2
CC(C)(C)OC(=O)[C@H](Cc1ccccc1)NC(=O)c1[nH]cnc1C(=O)Nc1cccc(Cl)c1 | -8.4 | 27.2 | 0.0 | -2.0 | -1.7 | 97.6
O=C(N/N=C/c1cccc(F)c1)c1c(O)c2ccccc2[nH]c1=O | . | . | 70.0* | 11.9 | 4.1 | 94.0
O=C(c1ccccn1)C1CCCN(Cc2cn[nH]c2-c2cc3ccccc3o2)C1 (configuration not stated) | -1.0 | 1.0 | 90.0* | -2.1 | 2.0 | 99.9
Cn1cnc(C(=O)NCc2ccc(CNC(=O)OC(C)(C)C)cc2)c1C(=O)NCc1ccc(CNC(=O)OC(C)(C)C)cc1 | -2.7 | 2.3 | 4.0 | . | . | .

Bioassay records from PubChem BioAssay.
